# Reference: PubChem BioAssay (NCI)
# Where “and” joins values, the source holds several entries; their conditions need not be identical. Equal entries are not always repeated. This is part of a sample that, as a whole, favours compounds with a hit. Of some 83,000 tested, about 20% had one in any assay.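 Single-concentration screen, 48 h exposure, 96-well plates. Endpoint: percent growth. Below 10 = active.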 Calls of active or inactive are those of the source.
# System: HL-60(TB) leukemia
# Test: NCI-60 one-dose screen, 48 h (100 = growth as untreated, 0 = no growth, -100 = all killed)
# Settings: 10 µM unless noted
row,Compound,growth
1,O=C(CCC(=O)N/N=C/c1ccccc1O)N/N=C/c1ccccc1O,7.25% (active)
2,O=C1CCC(=O)N1CC1CC2CCC1C2 (stereo not given),128% (inactive) and 97.8% (inactive)
3,CN(c1ccccc1)c1ccc2c(c1)OCCC21CC1Nc1cnccc1C(=O)O (stereo not given),65.3% (inactive)
4,COc1ccc([C@H]2[C@@H](F)C(=O)N2c2cc(OC)c(OC)c(OC)c2)cc1F,-14.7% (active)
5,O=S(=O)(NCCNc1cc(-c2cn(-c3ccccc3)nc2-c2cccc(O)c2)ccn1)c1cccc(F)c1,27.4% (inactive)
6,COc1ccc(Cn2cc3c(c2-c2ccccc2)CCc2cncnc2-3)cc1,15.2% (inactive)
7,O=C1c2c(O)ccc(O)c2C(=O)c2c(NCCNCCO)ccc(NCCNCCO)c21,-28.5% (active) and -59.5% (active)
8,NC(=O)c1c(NC(=O)c2ccc(OCC3CCCO3)cc2)sc2c1CCCC2 (stereo not given),53.8% (inactive)
9,COc1cc2c3c(c4c5ccccc5[nH]c4c2c(OC)c1OC)C(=O)N(CCN1CCOCC1)C3=O,69% (inactive)
10,CC1Cc2c(N(C)C)ncnc2N(C)c2ccc(O)cc21 (stereo not given),81.1% (inactive)
11,CCCCCCOc1ccc(/C=N/Nc2cc(C)nc3ccc(Br)cc23)cc1,-13.7% (active)
12,C[C@]12CC[C@@H]3c4ccc(O)c([N+](=O)[O-])c4CC[C@H]3[C@@H]1CCC2=O,93.7% (inactive)
13,O=C(N/N=C/c1ccc(Cl)cc1Cl)c1ccccc1Nc1cccc(C(F)(F)F)c1,85.7% (inactive)
14,CN1C(=O)C(N=Nc2ccc([N+](=O)[O-])cc2)SC1=S (stereo not given),-4.43% (active) and -10.4% (active)
15,Nc1c(C(=O)Nc2cccc(F)c2)sc2nc3c(cc12)C(=O)CCC3,31.2% (inactive)
16,CC/C(=C(\c1ccccc1)c1ccc(OCCNC)cc1)c1ccccc1,6.56% (active)
17,CC/C=C\C[C@H]1C/C=C2/C(=O)C=C[C@@H]2C/C=C\CCCC(=O)O1,-27.2% (active)
18,Oc1c(Cl)cc(Cl)c2ccc(Cn3cc(-c4ccc(C(F)(F)F)cc4)nn3)nc12,-24.9% (active)
19,C#Cc1ccccc1NC(=O)c1sc2nc3c(cc2c1N)CCCCCC3,92.7% (inactive)
20,Cc1nn(-c2ccccc2)c(N2CCOCC2)c1/C=N/N=c1\sc2ccccc2n1C,67.2% (inactive)

row,Compound,growth
1,COc1cc(NC(=O)COc2ccccc2)c(C(N)=O)cc1OC,-11.7% (active)
2,O=C(Nc1ccc(OS(=O)(=O)c2ccc(F)cc2)cc1)C1CCCCCC1,56.4% (inactive)
3,COc1ccc(C2CC(c3ccc(Nc4nc(Nc5ccccc5)nc(Nc5ccccc5)n4)cc3)=NN2C(C)=O)cc1 (stereo not given),95.1% (inactive)
4,Clc1ccc(-n2cnc3c(Cl)ncnc32)cc1Cl,45.7% (inactive)
5,COc1ccc(-n2nnc(C(=O)NCCc3c[nH]c4ccc(F)cc34)c2C)cc1,86.9% (inactive)
6,COC(=O)[C@@H](CCCCNC(=O)[C@]12CCC(C)(C)C[C@@H]1C1=CC[C@@H]3[C@@]4(C)C/C(=C/c5ccco5)C(=O)C(C)(C)[C@@H]4CC[C@@]3(C)[C@]1(C)CC2)NC(=O)[C@]12CCC(C)(C)C[C@@H]1C1=CC[C@@H]3[C@@]4(C)C/C(=C/c5ccco5)C(=O)C(C)(C)[C@@H]4CC[C@@]3(C)[C@]1(C)CC2,114% (inactive)
7,COc1ccc2c(c1)NC1=C(C(=O)OC1)C2c1cc(OC)c2c(c1)OCO2 (stereo not given),0.722% (active)
8,O=C(O)C1C2CC3C(OC(=O)C31)C2Br (stereo not given),97% (inactive) and 103% (inactive)
9,Cc1cc(CCNC=O)c(C)c2c1sc1ccccc12,91.9% (inactive)
10,Cc1ccc(C)c2c1sc1nc3nc4sc5ccccc5n4c(=N)c3c(=O)n12,89% (inactive)
11,CC1CCC(=O)N1c1ccc(N)cc1 (stereo not given),104% (inactive)
12,CCCC1(CN2c3ccccc3Sc3ccc(Cl)cc32)CCN(CC)C1 (stereo not given),31.8% (inactive)
13,COc1cc(Nc2ccnc3ccc(Br)cc23)cc(OC)c1OC,24.8% (inactive)
14,CC(C)N1C(=O)/C(=C2\SC(=S)N(C(C)C)C2=O)SC1=S,100% (inactive)
15,CSc1n(Cc2ccc3ccccc3c2)c(C)c[n+]1Cc1ccc2ccccc2c1,-45% (active)
16,O=C(O)CCCCc1ccc([N+](=O)[O-])cc1,74.8% (inactive) and 93.9% (inactive)
17,COc1nc2ccccc2s1,94.5% (inactive)
18,CCOC(=O)c1cc(C(=O)c2cc(OC)c(OC)c(OC)c2)n2ncc3ccccc3c12,28.7% (inactive)
19,O=S(=O)(NCCCNc1cc(-c2cn(-c3ccccc3)nc2-c2cccc(O)c2)ccn1)c1ccccc1,42.8% (inactive)
20,N=C(N)c1ccc(-c2ccc(-c3ccccc3)o2)nc1,54.1% (inactive)
